Experimental findings from PubChem BioAssay AID624351 (Southern Research Specialized Biocontainment Screening …, 2012) are described below.

Structures are written as SMILES. About 1,400 (58%) of roughly 2,400 compounds were called active. The set was probably picked from earlier hits. The list shows a part of the results. Values without a mark were called inactive.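 The calls were made as follows: active = inhibition of 30% or more at any tested dose; inconclusive = primary hits over the limit that were never retested; inactive = the rest.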

The nature of the assay: ADP Hunter readout inhibition without MgcRacGAP – biochemical, coupled enzyme counter-screen, artefact control for MgcRacGAP inhibitor project, dose response (AID 624351).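 Also: signal is the ADP detection kit reading of free GDP without any GAP enzyme.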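 As to inhibition: 0% = median positive control wells and 100% = median negative control wells.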 Conditions: fluorescence, no MgcRacGAP; series mostly up to 80 µM; inhibition: at the top concentration. Background: Counterscreens check selectivity or assay interference.
One may read the IC50 as the point on the concentration scale where inhibition reaches its midpoint. `COc1cc(/C=C2\SC(N3CCC(C)CC3)=NC2=O)ccc1O`: the IC50 is 19.1 µM (active). Same read-out and setting: in the case of `O=C(N/N=C/c1sc2ccccc2c1O)c1cccc2ccccc12` it was 60.6 µM (active); in that of `Cc1ccc(-c2cc(C(=O)N3CCN(c4ccc(O)cc4)CC3)c3ccccc3n2)cc1`, 83.4 µM (active).

One may read the inhibition as the relative decrease from the control value, in per cent. As for `CCOC(=O)COc1ccc2c(c1)C(=O)CC1(CCCCC1)O2`, the “inhibition” value was 4.34%. With `COc1cc(/C=C/C(=O)OC(C)C(=O)Nc2c(C)n(C)n(-c3ccccc3)c2=O)ccc1O` (stereo not given), the IC50 is 45.4 µM (active).

For `COc1ccc2c(c1)-c1nc(/N=C/c3cccc(OC)c3O)sc1CC2`, the IC50 is 29.2 µM (active). `COc1ccc(-c2ccc(CCC(=O)O)n2-c2ccc(O)cc2)cc1`: the “inhibition” value is 11.4%.

For `O=C1C=CC(=O)N1c1ccc(Nc2ccccc2)cc1`, the IC50 was 34 µM (active). With `CN1CCN(C=NC2=NN(c3cccc(C(F)(F)F)c3)CC2)CC1`, the IC50 was 34.1 µM (active). Same read-out and setting: in the case of `CSCCOC(=O)C1=C(C)Nc2ccc(C)cc2S1` it was 35.6 µM (active). On to `Cc1ccc(NC(=O)CN(C)C2CCCCC2)cc1Cl`, for which the “inhibition” value is 12.6%.

Turning to `Oc1ccc(-c2csc(NCc3ccco3)n2)cc1`, the IC50 is 24 µM (active). On the same count and under the same terms, in the case of `Cc1ccc(COC(=O)Cc2coc3cc(O)ccc23)cc1` it was 28.9 µM (active).

For the molecule `COc1ccc(CN2CCC(C(N)=O)CC2)cc1OCc1ccccc1`, the “inhibition” value was 18.9%. Still for that read-out and setting: in the case of `CC(=O)NN1C(=O)/C(=C\c2ccc(Br)o2)SC1=S` it was 6.09%; in that of `Oc1ccc(NCc2ccc(OCc3ccccc3)cc2)cc1`, 19.8%.

Regarding `COc1ccc(CN2CCN(Cc3ccc4ccccc4c3)CC2)cc1OC`, the “inhibition” value was 15%.

Take `COc1cc(/C=C/C(=O)OCC(=O)N2CCCc3ccccc32)ccc1O`: the IC50 is 27.8 µM (active).

For the molecule `CCOc1ccc(NCc2cccn2-c2nnc(N3CCC(C(=O)NCCCN4CCCCC4)CC3)s2)cc1`, the IC50 was 68.9 µM (active). `C/C(=C\C(=O)c1ccccc1)Nc1ccc(O)cc1`: the IC50 is 19.2 µM (active). Consider `CN(C)c1ccc(-n2cccc2/C=C/[N+](=O)[O-])cc1`, for which the “inhibition” value is -0.44%. On to `O=C1SC(c2ccccc2)=C/C1=C\N1CCCCC1`, for which the IC50 is 51 µM (active). With `CC1CN(CCCCOc2ccc(Cl)c3ccccc23)CC(C)O1` (stereo not given), the “inhibition” value is 11.3%. Consider `Cc1cc(Br)cc(C=Nc2ccc(N3CCOCC3)cc2)c1O`, for which the IC50 is 14.7 µM (active). The same measure, in the same setting: in the case of `COc1cc(/C=N/NC(=O)CC(=O)NC2CCCCC2)ccc1O` it was 55.1 µM (active).

For `CC(=O)Nc1ccc(S(=O)(=O)Nc2ccc(Nc3ccccc3)cc2)cc1`, the 50% inhibitory concentration (IC50) was 80.7 µM (active). Regarding `CC1=NN(c2ccccc2)C(=O)C1/C=C1\NC(=S)NC1=O` (stereo not given), the “inhibition” value was 27.2%. On to `Nc1ccc2c(c1)Nc1ccccc1CC2`, for which the IC50 was 37.8 µM (active). Consider `CC(=O)N(C1=C(Cl)C(=O)c2ccccc2C1=O)c1ccc(C(=O)O)cc1`, for which the “inhibition” value is 0.61%.

Turning to `Cc1ccc(S(=O)(=O)/N=S(/c2ccccc2)C(C)C)cc1` (stereo not given), the “inhibition” value was 6.9%. Same read-out and setting: in the case of `CCn1c(=O)c(C(=O)CN(C)Cc2cccc(OC)c2OC)c(N)n(Cc2ccccc2)c1=O` it was 26.9%.

Regarding `COc1cc(/C=C2\SC(=S)N(NC(=O)c3cccc(O)c3)C2=O)ccc1O`, the half-inhibitory concentration (IC50) is 67.5 µM (active). Turning to `Oc1ccc(/C=N\Nc2cc(N3CCOCC3)nc(N3CCOCC3)n2)c(O)c1`, the IC50 is 76.4 µM (active). Consider `CCN(CC)c1ccc(/C=N/Nc2nc(C)cc(C)n2)c(O)c1`, for which the IC50 was 65.2 µM (active). Same read-out and setting: in the case of `CCC(=Nc1ccc(N)cc1)C1=C(O)C(C(=O)OC)C(C)(C)CC1=O` (stereo not given) it was 7.76 µM (active); in that of `CN(C)c1ccc(N=C/C=C2/N(C)c3ccccc3C2(C)C)cc1`, 20.6 µM (active); in that of `Cn1c(=O)[nH]c(=O)c2c1[nH]c(=S)n2Cc1ccccc1`, 19.2 µM (active). Same read-out and setting: in the case of `C/C(CC(=O)Nc1ccc(N(C)C)cc1)=N\NC(=O)c1ccc([N+](=O)[O-])cc1Cl` it was 61.6 µM (active).

As for `Cn1c(=O)[nH]c(=O)c2c1[nH]c(=S)n2Cc1ccc(Cl)cc1`, the IC50 was 22.2 µM (active). For the molecule `CN(c1ccc(O)cc1)c1nc(-c2cccnc2)cs1`, the IC50 is 19.9 µM (active).

Take `COc1ccccc1CNCC(=O)Nc1ccccc1-n1cccc1`: the “inhibition” value is 8.83%. `CC(C)Nc1ccc(Nc2ccnc3cc4ccccc4cc23)cc1`: the IC50 was 22.4 µM (active).

With `Cc1sc2ncnc(N(C)CCc3ccccn3)c2c1C`, the “inhibition” value was 23.9%. With `Cc1ccccc1CN(C)CCc1ccccn1`, the “inhibition” value is 17.5%. Regarding `CCOC(=O)C1Nc2ccc(C(=O)O)cc2C2C=CCC12` (stereo not given), the “inhibition” value was -7.98%. On the same count and under the same terms, in the case of `COc1ccc(Cc2nnc(NC(=O)Cc3cccs3)s2)cc1` it was 6.48%; in that of `COc1ccc(NC2CCCN(C(=O)c3ccc(C)c(N4CCNC4=O)c3)C2)cc1` (stereo not given), 24.7%. `O=C1NC(=S)S/C1=C\c1cc(Cl)cc(Cl)c1O`: the “inhibition” value was 22.8%.

For `COc1ccccc1CNCC(=O)Nc1ccc(N(C)C)cc1`, the IC50 is 63.3 µM (active). `O=C(NCc1ccco1)c1sc(=S)n2c1[nH]c(=O)c1ccccc12`: the “inhibition” value is 29.9%. Same read-out and setting: in the case of `N#CC1=C(N)NC(=S)C(C(N)=O)C1c1ccc([N+](=O)[O-])cc1` (stereo not given) it was -6.08%. Same read-out and setting: in the case of `O=C(O)c1cccc(-n2sc3ccccc3c2=O)c1` it was 15.8%. As to `OC(CNCC1COc2ccccc2O1)COCc1cccs1` (stereo not given), the “inhibition” value was 17.8%. Still for that read-out and setting: in the case of `COc1ccc(-n2sc3ccccc3c2=O)cc1` it was 10.5%. For `O=C1c2cccc(NCCNCCO)c2C(=O)c2cccc(NCCNCCO)c21`, the “inhibition” value is 15.9%.
